Among the data in PubChem BioAssay (NCI) are growth values, retold here.

About 83,000 compounds went through this panel and 20% of them were active in at least one assay; those are over-represented in the sample as a whole.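 96-well plates, one dose, 48 hours. Percent growth reported; active if below 10.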 Activity calls are given as the source filed them.

The subject of this experiment is OVCAR-4 ovarian. In words: NCI-60 one-dose screen, 48 h (100 = growth as untreated, 0 = no growth, -100 = all killed). The following applies: 10 µM. On the procedure:
Growth inhibition of the OVCAR-4 human tumor cell line is measured as a screen for anti-cancer activity. Cells are grown in 96 well plates and exposed to the test compound for 48 hours. Compounds are tested at a single concentration, which is 10^-5 M for most compounds. The reported endpoint is percent growth (GI% or GIPRCNT), where numbers from 0 - 100% represent growth inhibition, and numbers from -100% - 0 represent cell death. For example, a value of 40 represents 60% growth inhibition. A value of 0 means no net growth occurred over the course of the experiment. A value of -40 indicates 40% of cells at the beginning of the experiment died by the end of the experiment. A value of -100 means all cells are dead at the end of the experiment.
NCI-60 Human Tumor Cell Lines Screen was performed using the standard one-dose NCI protocol, which is described in more detail at https://dtp.cancer.gov/discovery_development/nci-60/default.htm.
Compounds with GIPRCNT values below 10 were considered active. Activity score was based on GIPRCNT using the following formula: […]
Score is 0 for GIPRCNT values of 100 or above, 50 for GIPRCNT values of 0, and 100 for GIPRCNT values of -100.
As for `COc1cc(/C=C/C(=O)c2ccccc2)cc(OC)c1OC`, the growth was 65% (inactive).

Consider `C=C1CC/C=C(\C)C(=O)C[C@@H]2[C@@H]1CC2(C)C`, for which the growth was 110% (inactive).

For the compound `O=C1c2ccccc2C(=O)N1OCc1ccccc1`, the growth was 105% (inactive).

As for `CNc1nc(NC)c2cn[nH]c2n1`, the growth was 108% (inactive).

As for `[O-][N+](=Nc1cccc(Cl)c1)c1cccc(Cl)c1`, the growth is 61.8% (inactive).

Consider `C/C(=C\c1cc(Cl)ccc1OCC(=O)O)[N+](=O)[O-]`, for which the growth was 111% (inactive).

As for `CCOc1ccc(I)cc1`, the growth is 109% (inactive).

For `COc1cc(/C=C(\C#N)C(=O)c2ccccc2)ccc1OCc1ccccc1`, the growth was 106% (inactive).

Take `Cc1cccc(C(=O)N(C(C)C)C(C)C)c1`: the growth was 104% (inactive).

As to `CCCCOC(OCCCC)c1ccccc1`, the growth was 109% (inactive).

For `CCN(CC)C(=O)/C=C(/C)c1ccccc1`, the growth is 92.7% (inactive).

With `c1ccc(CN2COc3c(ccc4c3OCN(Cc3ccccc3)C4)C2)cc1`, the growth is 26.3% (inactive).

As for `Cc1cc(O)ccc1O`, the growth was 98.5% (inactive).

With `OC1OC(COC(c2ccccc2)(c2ccccc2)c2ccccc2)C(O)C(O)C1O` (stereo not given), the growth was 84.1% (inactive).

Take `CN(C)c1ccc2oc(=O)c3ccccc3c2c1`: the growth was 69.2% (inactive).

`Cc1cc(N)ccc1-c1ccc(N)cc1C`: the growth is 108% (inactive).

Consider `CCCCOC(=O)c1ccc(C(C)C)cc1`, for which the growth is 102% (inactive).

As for `CSc1[nH]c(=O)ncc1F`, the growth is 102% (inactive).

On to `CNS(=O)(=O)c1ccc(Cl)c(Cl)c1`, for which the growth was 99.8% (inactive).

For `O=C(O)CCC(=O)OC(C1CO1)C(OC(=O)CCC(=O)O)C1CO1` (stereo not given), the growth was 107% (inactive).

On to `CC1CCC(C(=O)O)N1` (stereo not given), for which the growth is 99% (inactive).

For the compound `O=[N+]([O-])c1ccc(-c2ncc(-c3ccc(Br)cc3)o2)cc1`, the growth was 97.3% (inactive).

As to `N#CC(=Nc1cccc(F)c1)C1=C(O)c2ccccc2C1=O`, the growth was 88.9% (inactive).

With `O=C(/C=C/C(=O)c1ccccc1)c1ccccc1`, the growth is 108% (inactive).

Turning to `COc1cc(C2c3cc4c(cc3C3OC(=O)C2C3CO)OCO4)cc(OC)c1OC` (stereo not given), the growth is 28.3% (inactive).

Turning to `O=C(O)COCC(=O)O`, the growth was 88.6% (inactive).

On to `O=C(NCO)c1ccccc1`, for which the growth is 109% (inactive).

In the case of `Nc1ccc(N)c([N+](=O)[O-])c1`, the growth is 112% (inactive).

As for `S=c1[nH]ccn1-c1ccccc1Cl`, the growth is 103% (inactive).

With `S=C1NCc2cncnc2N1`, the growth was 105% (inactive).

Take `O=C1C=CC2=C3c4cc(O)c(O)cc4CC3(O)COC2=C1O` (stereo not given): the growth was 110% (inactive).

On to `C#CC(C)(O)c1ccc(Cl)cc1` (stereo not given), for which the growth was 102% (inactive).

With `O=C(O)[C@@H]1[C@H]2C[C@H]3c4[nH]c5ccccc5c4CCN3C[C@@H]2CC[C@@H]1O`, the growth was 103% (inactive).

On to `CC(=O)c1ccc2c(ccc3ccccc32)c1`, for which the growth was 100% (inactive).

Take `O=C(O)c1ccnc(Br)c1`: the growth was 107% (inactive).

For `O=c1[nH]nc(SC2CCCCC2)c(=O)[nH]1`, the growth was 98.9% (inactive).

Regarding `Nc1nc(OCc2ccccc2)c2[nH]cnc2n1`, the growth is 65.9% (inactive).

For `CCCCCCCCCCC1CO1` (stereo not given), the growth was 98.8% (inactive).

As for `O=[N+]([O-])c1ccc(/C=C/C=C/c2ccccc2)c(Cl)c1`, the growth is 82.5% (inactive).

Consider `CC(C)(O)C#CC#CC(C)(C)O`, for which the growth is 104% (inactive).
